The sample as a whole holds a higher share of hits than the screen did.
Pf Dd2 growth: qHTS Primary assay for Inhibitors of Plasmodium falciparum Dd2 growth in vitro; 120,000 tested, 4.3% active; P. falciparum Dd2 growth, SYBR Green, 72 h; Potency, µM (top dose mostly 28.9 µM), actives largely listed as inhibitors; AID 1347417, 2020; active means well fitted inhibition curve with a large enough effect; further: nearly all actives have a fitted effect of over 65% in size
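Infected erythrocytes (Dd2, 0.3% parasitemia, 2.5% hematocrit final) are added to compound in RPMI-1640/Albumax II medium, grown 72 h at 37C in low oxygen, then lysed with saponin/Triton-X containing SYBR Green and read by fluorescence.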
Hits are given with their value; i = inactive; [ ] = another dose, or the depositor's remark.

SMILES	Pf Dd2 growth
Cc1cc(-c2cc3c(nc2-c2ccccc2)nc(C(=O)NC2CCN(C)CC2)n3C)ccn1	6.3µM
COc1ccccc1CN1CCC2(CC1)C(=O)NCN2Cc1ccc(Cl)cc1	i
O=C(C1CC1)N(C1CCOCC1)C1CCN(S(=O)(=O)c2ccc(F)c(Cl)c2)CC1	10µM
CC(C)N1C(=O)C2(CCCC2)C1C(=O)NCC1CCCCC1 (configuration not stated)	i
Cc1ccc(OCCn2c(COc3ccc(Cl)cc3)nc3ccccc32)cc1	i
CN(CC1CCOC1)C(=O)c1ccccc1C(F)(F)F (configuration not stated)	i[5.79 µM]
CC1CCCCN1CCCNC(=O)Cn1ncc2c3ccccc3n(C)c2c1=O (configuration not stated)	i
CCCCN1C(=O)c2[nH]nc(-c3ccccc3O)c2C1c1cc(Br)c(O)c(OC)c1 (configuration not stated)	i
COC(=O)N1CCC2(CC1)C(=O)NN=C2c1ccncc1	i
COCCn1c(C)cnc1CC1CCCN(C(=O)c2ccccn2)C1 (configuration not stated)	i
O=C(c1ccccc1)N1CCC(N2CCNC2=O)CC1	i
CN(C)C(=O)c1cc2c(s1)CCC(C(=O)N1CCN(c3cccc(Cl)c3)CC1)C2 (configuration not stated)	5.01µM
O=C1NC(=NC2CCCCC2)C2(CCN(Cc3ccc(F)cc3)CC2)N1c1cccnc1	i
CCn1cc(S(=O)(=O)N2CCc3n[nH]c(=O)n3CC2)cn1	i
CCC1=C(C(=O)OC)C(c2ccccc2C)N2C(CC(=O)NCC3CC3)=CSC2=N1 (configuration not stated)	i
OCCC1CN(c2nc(-c3ccccc3)nc3c2CCC3)CCN1C1CCCC1 (configuration not stated)	10µM
Cc1cc(Br)ccc1NC(=O)c1c(C)oc2ncnc(N3CCCCC3)c12	i
Cc1ccccc1-c1cnc2[nH]cc(CC(=O)NCc3ccccc3)c2c1	i
CCC(=O)Nc1cc(C(=O)NCc2ccc(C)cc2)ccc1S(=O)(=O)c1ccc(C)cc1	i
O=C(Nc1cccc(F)c1)N1CCCC1c1nc(C2CCOCC2)no1 (configuration not stated)	i
COc1cc(C2Nc3ccccc3-c3cc(C)nn32)ccc1O (configuration not stated)	i
O=C(NCC(c1ccc2c(c1)OCO2)N1CCOCC1)C(=O)Nc1cccc(Cl)c1 (configuration not stated)	i
Cc1ccccc1Cn1cnc2c(oc3ccccc32)c1=O	8.9µM
Cc1cc(C)n(CCC(=O)N2CC(Oc3cccc(-c4nc(-c5ccccc5)no4)c3)C2)n1	i[5.79 µM]
Cc1c(C(=O)NCc2ccc(F)cc2)sc2nc3n(c(=O)c12)CCC3	i
SMILES	Pf Dd2 growth
Cc1ccccc1NC(=O)c1ccc2c(c1)c(C)c(C)n2Cc1ccccc1	i
O=C(Cn1cc(S(=O)(=O)Cc2cccc(Cl)c2)c2ccccc21)Nc1ccccc1Cl	i
CS(=O)(=O)N1CCN(C(=O)C2CCNCC2)C[C@@H]1C(=O)N[C@H](Cc1c[nH]c2ccccc12)C(N)=O	i
NCCC1CN(Cc2cc3ccccc3s2)CCO1 (configuration not stated)	i
CCCCNC(=O)CSC1=Nc2ccccc2C2=NC(CCC(=O)NCc3ccccc3OC)C(=O)N12 (configuration not stated)	i
COc1cc2c(cc1OC)C(COc1cccc(C(F)(F)F)c1)N(C(=O)c1ccc(S(=O)(=O)N3CCCC3)cc1)CC2 (configuration not stated)	7.94µM
CCCCC(Sc1nc2cc3c(cc2c(=O)n1CCCC(=O)NCc1ccc(OC)cc1)OCO3)C(=O)OCC (configuration not stated)	7.9µM
O=C(Nc1ccccc1)N(Cc1ccc2c(c1)OCO2)C1CCN(Cc2ccccc2)CC1	i
COCC(=O)N[C@H]1[C@H](O)[C@H](O)C[C@@H]1c1ccc(OC)cc1	i
CN(C)CC(=O)N1Cc2ccccc2CC2(CCCCN2C)C1 (configuration not stated)	i
N#Cc1cccc(CN2CCCC2=O)c1	i
CN1CC(=O)N(C2CCNC2)Cc2c1ncnc2N1CCN(c2ncccn2)CC1 (configuration not stated)	i
CCC(=O)N1CCc2cc(Br)cc(S(=O)(=O)N3CCN(c4ccccc4)CC3)c21	i
Cc1ccsc1[C@@H]1CCN(Cc2cn[nH]c2-c2ccc(F)cc2)C[C@H]1O	i
Cc1nnc(SCc2ccccc2Cl)c2cc3sccc3n12	i
c1cc2c(cc1CN1CCOCC1)CNCCO2	7.9µM
CCc1noc(C)c1C(=O)N1CCCN(Cc2ccc(F)cc2)C(C(C)C)C1 (configuration not stated)	i
CCS(=O)(=O)N1CCC(Cc2ncc(C)n2Cc2ccccc2)C1 (configuration not stated)	11µM
CC(C)c1ccc(C2Sc3ccccc3NC3=C2C(=O)c2ccccc23)cc1 (configuration not stated)	3.5µM
CCC1CCCCN1CCCNC(=O)c1c(O)nc2ccccn2c1=O (configuration not stated)	i
Cc1sc2ccn(Cc3ccc(F)cc3)c(=O)c2c1C(=O)NC(C)C	i
COc1ccc(-c2cnc([C@@H]3COCCN3Cc3ccc(C)cc3)[nH]2)cc1	i
